Laboratory results: PubChem BioAssay (NCATS)
A number with no mark means an inactive call. Inconclusive results are not listed. A call without a number means that no potency is given here. Activity calls are given as the source filed them. Unless noted, calls follow the shape of the dose curve; as a rule, active = well fitted curve in the direction sought with a large enough effect; inconclusive = small, poorly fitted or top-dose-only effect, or another doubt; inactive = no such curve, though single readings can be large; an effect the other way counts as inactive or inconclusive.

Key:
[1] = target: Lysosomal acid glucosylceramidase (Homo sapiens) (UniProt P04062); assay: Glucocerebrosidase-p2 (AID 348; in the data active = potency below about 10 µM; also: potency is read from the fitted curve at half-maximal effect); conditions: purified GBA, blue fluorogenic substrate, 40 min
Procedure, shortened: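 Normal human glucocerebrosidase (0.2 nM) with blue fluorogenic substrate (80 uM final) in citrate/phosphate pH 5.9 with 10mM sodium taurocholate, 0.01% tween-20; 40 min RT, NaOH/glycine stop; fluorescence Ex 365/Em 440; AC50 from a titration from 0.6 nM upwards.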

[2] = AP1 Signaling Pathway (AID 357; active = well fitted curve in either direction with a large enough effect, not every such curve was filed as active;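 also: ME-180 reporter cells stimulated with EGF at its EC50 level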); conditions: ME-180 AP-1-bla reporter, EGF-induced, beta-lactamase ratio, 5 h; at 7.69 µM (top of the series) unless noted
Procedure, shortened: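 Modulation of EGF-driven AP-1 transcription was assessed with a beta-lactamase reporter in ME-180 cells. Compound and EC50 EGF were co-incubated 5 hours at 37 °C before 2.5-hour CCF4 loading at room temperature and dual-emission reading.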

[3] = NFAT Signaling Pathway (AID 444; active = well fitted curve in either direction with a large enough effect, not every such curve was filed as active;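 also: carbachol stimulus at about its EC50 of 1 µM final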); conditions: Jurkat NFAT-bla M1, carbachol, beta-lactamase ratio, 5 h; at 7.69 µM (top of the series) unless noted
Procedure, shortened: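 Read-out: CCF4 FRET ratio (460 nm/530 nm) after 1 h RT dye loading, used for %activity and AC50 from titration series. Cells: Jurkat NFAT-β-lactamase/M1 line, treated with compound plus 1 uM carbachol for 5 h, 37 °C.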

[4] = Stat Signaling Pathway (AID 446; active = well fitted curve in either direction with a large enough effect, not every such curve was filed as active;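 also: ME-180 cervical cancer cells given 40 pM IL-6 alongside compound; SIE-controlled beta-lactamase reporter measured as 460/530 nm FRET emission ratio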); conditions: ME-180 SIE beta-lactamase reporter, IL-6 stimulated, 5 h; at 7.69 µM (top of the series) unless noted
Procedure, shortened: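 Compound effects on IL-6-induced STAT reporter activity were measured in ME-180 cells. After overnight culture, cells were co-treated with 40 pM IL-6 for 5 hrs before beta-lactamase substrate loading at room temperature.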

[5] = target: Glucocorticoid receptor (Homo sapiens) (UniProt P04150); assay: GR-GFP Redistribution (AID 450;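 active = compounds whose dose series gives a full or clear partial fitted curve of increased nuclear translocation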; also: potency is read from the fitted curve at half-maximal effect); conditions: U2OS GR-GFP nuclear translocation, laser cytometry, 2 h
[6] = target: Glucocorticoid receptor (Homo sapiens) (UniProt P04150); assay: GR-EFC Redistribution (AID 451; calls by dose curve; also: potency is read from the fitted curve at half-maximal effect); conditions: CHO-K1 GR-EFC translocation, beta-gal luminescence, 2 h
Procedure, shortened: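 Translocation of GR-ED fusion to nuclear EA restores b-gal, read by luminescence after 1 h room-temperature detection. Engineered CHO-K1 biosensor cells, 1,000/well, exposed 2 h at 37 C to titrations up to 46 uM final.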

[7] = target: Mitogen-activated protein kinase 10 (Mus musculus) (UniProt Q61831); assay: JNK3 AlphaScreen Assay (AID 530; active = well fitted curve in either direction with a large enough effect, not every such curve was filed as active;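 also: kinase came from lysate of stimulated human HepG2 cells; signal reports phosphorylation of biotinylated GST-cJun 1-79 at Ser73 with 10 µM ATP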); conditions: JNK3 lysate, c-Jun phosphorylation; series mostly up to 57.1 µM
Procedure, shortened: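 Kinase buffer: 20 mM Tris-HCl pH 7.6, 10 mM MgCl2, 1 mM DTT, 0.1 mM Na3VO4, 0.01% Tween-20; ATP 10 uM. Substrate biotin-GST-cJun(1-79), enzyme from activated HepG2 lysates. Detection by Ser73 phospho-antibody AlphaScreen.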

[8] = target: 3',5'-cyclic-AMP phosphodiesterase 4B (Homo sapiens) (UniProt Q07343); assay: qHTS Assay for Inhibitors of PDE-IV (AID 607; active = well fitted activation curve with a large enough effect in the main read-out, with a control signal flat, not every such curve was filed as active); conditions: HEK293 ACTOne CNG channel cells, membrane potential fluorescence; series mostly up to 22.9 µM
Procedure, shortened: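 ACTOne HEK293 cells carry a modified cAMP-gated CNG channel and express endogenous PDE4; plated 1000 cells/well, compounds up to 22.9 uM final. Membrane-potential dye fluorescence (ex 535/em 590) was read; parental cells received 10 uM forskolin + 100 uM RO 20-1724.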

[9] = target: Cytochrome P450 3A4 (Homo sapiens) (UniProt P08684); assay: qHTS Assay for Activators of Cytochrome P450 3A4 (AID 885); conditions: recombinant CYP3A4, Luciferin-PPXE luminescence, 60 min; series mostly up to 57.1 µM; also: nearly all actives have a fitted effect of over 65% in size
Procedure, shortened: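 CYP3A4 activity: Luciferin-PPXE O-dealkylation, 25uM substrate, 200mM KPO4, RT throughout. Read-out is luciferase luminescence; higher values reflect activation.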

[10] = target: Dual specificity protein kinase CLK4 (Homo sapiens) (UniProt Q9HAZ1); assay: qHTS Assay for Inhibitors of CDC-like Kinase 4 (Kinase-Glo Assay) (AID 1770); conditions: recombinant Clk4, Kinase-Glo ATP depletion luminescence; series mostly up to 66.7 µM; also: nearly all actives have a fitted effect of over 65% in size; also: potency is read from the fitted curve at half-maximal effect
Procedure, shortened: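 Readout: Kinase-Glo luminescence from ATP left after a 4.5 h room-temperature reaction of 25 nM Clk4 with 100 uM RS peptide and 1 uM ATP (final). Buffer: 25 mM Tris pH 7.5, 10 mM MgCl2.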

[11] = target: Dual specificity protein kinase CLK4 (Homo sapiens) (UniProt Q9HAZ1); assay: qHTS Assay for Inhibitors of CDC-like Kinase 4 (ADP-Glo Assay) (AID 1771); conditions: recombinant CLK4, ADP-Glo luminescence; series mostly up to 80 µM; also: nearly all actives have a fitted effect of over 70% in size; also: potency is read from the fitted curve at half-maximal effect
Procedure, shortened: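 In this ADP-Glo format, 1 uM ATP and 100 uM RS peptide served as substrates for 25 nM Clk4 in Mg2+/EGTA/DTT/Triton buffer; reactions ran 1 hr at room temperature before luminescent ADP quantification.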

[12] = target: Dual specificity protein kinase CLK4 (Homo sapiens) (UniProt Q9HAZ1); assay: qHTS Assay for Inhibitors of CDC-like Kinase 4 (ADP-FP Assay) (AID 1795); conditions: Transcreener ADP fluorescence polarization; series mostly up to 50 µM; also: nearly all actives have a fitted effect of over 60% in size; also: potency is read from the fitted curve at half-maximal effect;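 as to activity change, negative = inhibition: recombinant human CLK4 phosphorylating RS repeat peptide at 1 µM ATP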
Procedure, shortened: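 FP readout: Orange Transcreener ADP2 tracer (4 nM) plus ADP antibody, read after 30 min at room temperature. Kinase step: 6.25 nM Clk4, 100 uM RS peptide, 1 uM ATP, pH 7.5, 1 h.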

[13] = target: Ubiquitin carboxyl-terminal hydrolase 1 (Homo sapiens) (UniProt O94782); assay: Inhibitors of USP1/UAF1: Pilot qHTS (AID 504865); conditions: purified USP1/UAF1, Ub-rhodamine cleavage fluorescence; series mostly up to 54.9 µM;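 also: rhodamine fluorescence freed from ubiquitin-rhodamine substrate followed over time; top concentration of the series differs between compounds; nearly all actives have a fitted effect of over 35% in size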
Procedure, shortened: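 1nM USP1/UAF1 + cpd, 15 min RT; start w/ Ub-Rho 150nM final; kinetic FL 480/540 nm, 6 reads q60 s. Buffer 50mM HEPES pH 7.8, 0.5mM EDTA, 1mM TCEP, 0.01% Tween-20, 0.1 mg/ml BSA.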

[14] = Primary qHTS for small molecule stabilizers of the endoplasmic reticulum resident proteome: Secreted ER Calcium Modulated Protein (SERCaMP) assay (AID 1508630); conditions: SH-SY5Y GLuc-SERCaMP (Gaussia luciferase released on ER calcium loss) secretion, thapsigargin, luminescence; series mostly up to 38.4 µM
Procedure, shortened: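 The SH-SY5Y reporter protocol was run at 3 concentrations up to 38.3 uM (primary) or 11 concentrations (follow-up): 16 h compound, 100 nM thapsigargin for 4 h, then extracellular luciferase luminescence.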

[15] = target: Cytochrome P450 1A2 (Homo sapiens) (UniProt P05177); assay: p450-cyp1a2 (AID 410; calls by dose curve; also: potency is read from the fitted curve at half-maximal effect); conditions: recombinant CYP1A2, luciferin-ME demethylation, luminescence; series mostly up to 57 µM
Procedure, shortened: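 Read-out is luminescence from luciferin produced by CYP1A2 demethylation of Luciferin-ME (100uM, at Km). Detection reagent stopped the 60 min NADPH-dependent reaction; signals were normalized to 57 uM furafylline.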

[16] = target: Cytochrome P450 3A4 (Homo sapiens) (UniProt P08684); assay: qHTS Assay for Inhibitors and Substrates of Cytochrome P450 3A4 (AID 884); conditions: recombinant CYP3A4, Luciferin-PPXE luminescence; series mostly up to 57.1 µM; also: potency is read from the fitted curve at half-maximal effect; nearly all actives have a fitted effect of over 50% in size
Procedure, shortened: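 Luminescent readout of luciferin produced by CYP3A4 (20 nM) dealkylation of Luciferin-PPXE, 25 uM (its KM). NADPH-driven reaction ran 60 min at RT after 10 min compound preincubation; data scaled to 57 uM ketoconazole as 100% inhibition.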

[17] = qHTS Assay for Identification of Small Molecule Agonists for Hypoxia Response Element Signaling Pathway (AID 914; active = well fitted activation curve with a large enough effect in the signal ratio, with a control signal flat, not every such curve was filed as active; the % refers to the signal ratio; also: potency is read from the fitted curve at half-maximal effect); conditions: ME-180 (cervical carcinoma) HRE-bla reporter, beta-lactamase ratio, CoCl2, 17 h; activation: hits give high values
Procedure, shortened: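 In Opti-MEM containing 0.5% dialyzed FBS and 10 mM HEPES, ME-180 HRE-bla cells received a compound titration and EC50 CoCl2. They were incubated 17 hours, then CCF4-loaded 2.5 hours at room temperature before ratio reading.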

[18] = target: Cytochrome P450 2C19 (Homo sapiens) (UniProt P33261); assay: qHTS Assay for Inhibitors and Substrates of Cytochrome P450 2C19 (AID 899); conditions: recombinant CYP2C19, luciferin-H EGE luminescence; series mostly up to 57.1 µM; also: potency is read from the fitted curve at half-maximal effect; nearly all actives have a fitted effect of over 60% in size
Procedure, shortened: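 5nM enzyme + 10uM Luciferin-H EGE (=KM), 50mM KPO4; cpd pin-transferred, 10 min 37C; NADPH regen, 60 min 37C; stopped w/ luciferin detection reagent, 20 min; luminescence. Normalized to 57uM ketoconazole (AC100).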

Ubiquitin carboxyl-terminal hydrolase 1 (Homo sapiens), sequence (O94782 whole entry, looked up): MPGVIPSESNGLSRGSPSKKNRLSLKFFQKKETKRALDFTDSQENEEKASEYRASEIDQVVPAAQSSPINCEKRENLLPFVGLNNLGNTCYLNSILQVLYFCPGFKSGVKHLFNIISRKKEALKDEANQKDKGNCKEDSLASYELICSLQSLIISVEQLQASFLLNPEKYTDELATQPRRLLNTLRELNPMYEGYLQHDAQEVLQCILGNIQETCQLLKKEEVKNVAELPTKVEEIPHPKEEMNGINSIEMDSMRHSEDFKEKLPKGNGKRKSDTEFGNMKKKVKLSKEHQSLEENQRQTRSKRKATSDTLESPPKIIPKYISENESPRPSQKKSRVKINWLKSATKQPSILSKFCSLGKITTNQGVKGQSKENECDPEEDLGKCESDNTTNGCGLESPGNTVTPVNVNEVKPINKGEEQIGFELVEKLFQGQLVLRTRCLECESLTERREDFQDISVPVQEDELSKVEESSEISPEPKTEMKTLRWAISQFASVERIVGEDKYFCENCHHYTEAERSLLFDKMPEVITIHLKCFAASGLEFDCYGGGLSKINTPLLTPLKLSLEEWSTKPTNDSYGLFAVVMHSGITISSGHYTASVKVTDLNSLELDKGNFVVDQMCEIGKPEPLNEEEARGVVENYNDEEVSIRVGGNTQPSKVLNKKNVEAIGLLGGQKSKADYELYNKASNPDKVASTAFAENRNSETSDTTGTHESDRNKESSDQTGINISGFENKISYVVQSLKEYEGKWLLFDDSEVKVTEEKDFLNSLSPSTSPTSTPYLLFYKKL
Dual specificity protein kinase CLK4 (Homo sapiens), sequence (Q9HAZ1 whole entry, looked up): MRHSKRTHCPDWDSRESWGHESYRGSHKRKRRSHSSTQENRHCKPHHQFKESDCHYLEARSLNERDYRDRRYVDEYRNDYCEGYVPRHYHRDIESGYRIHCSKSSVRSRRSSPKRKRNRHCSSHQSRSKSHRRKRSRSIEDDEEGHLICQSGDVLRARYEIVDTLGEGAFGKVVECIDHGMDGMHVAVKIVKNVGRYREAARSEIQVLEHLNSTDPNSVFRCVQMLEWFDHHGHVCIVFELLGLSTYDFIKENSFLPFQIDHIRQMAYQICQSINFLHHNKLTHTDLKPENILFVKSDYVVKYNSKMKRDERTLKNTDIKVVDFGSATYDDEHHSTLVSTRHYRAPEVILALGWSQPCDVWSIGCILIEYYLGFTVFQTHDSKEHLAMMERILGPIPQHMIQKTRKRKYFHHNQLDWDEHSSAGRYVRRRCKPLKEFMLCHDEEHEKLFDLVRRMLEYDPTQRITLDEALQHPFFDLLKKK
Cytochrome P450 3A4 (Homo sapiens), sequence (P08684 whole entry, looked up): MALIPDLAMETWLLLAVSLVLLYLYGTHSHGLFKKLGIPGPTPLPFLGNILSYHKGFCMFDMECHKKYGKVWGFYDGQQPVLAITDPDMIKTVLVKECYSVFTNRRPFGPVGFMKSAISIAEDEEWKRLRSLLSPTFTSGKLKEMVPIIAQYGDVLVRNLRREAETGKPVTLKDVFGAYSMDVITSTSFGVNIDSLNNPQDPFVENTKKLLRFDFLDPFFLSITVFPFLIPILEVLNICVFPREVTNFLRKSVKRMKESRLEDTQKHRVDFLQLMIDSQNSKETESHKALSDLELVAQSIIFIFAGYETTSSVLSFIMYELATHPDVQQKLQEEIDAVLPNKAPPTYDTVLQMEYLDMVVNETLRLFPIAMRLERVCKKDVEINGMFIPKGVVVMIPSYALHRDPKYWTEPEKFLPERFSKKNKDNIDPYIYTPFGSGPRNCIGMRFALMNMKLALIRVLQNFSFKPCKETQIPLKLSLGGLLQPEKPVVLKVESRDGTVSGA
3',5'-cyclic-AMP phosphodiesterase 4B (Homo sapiens), sequence (Q07343 whole entry, looked up): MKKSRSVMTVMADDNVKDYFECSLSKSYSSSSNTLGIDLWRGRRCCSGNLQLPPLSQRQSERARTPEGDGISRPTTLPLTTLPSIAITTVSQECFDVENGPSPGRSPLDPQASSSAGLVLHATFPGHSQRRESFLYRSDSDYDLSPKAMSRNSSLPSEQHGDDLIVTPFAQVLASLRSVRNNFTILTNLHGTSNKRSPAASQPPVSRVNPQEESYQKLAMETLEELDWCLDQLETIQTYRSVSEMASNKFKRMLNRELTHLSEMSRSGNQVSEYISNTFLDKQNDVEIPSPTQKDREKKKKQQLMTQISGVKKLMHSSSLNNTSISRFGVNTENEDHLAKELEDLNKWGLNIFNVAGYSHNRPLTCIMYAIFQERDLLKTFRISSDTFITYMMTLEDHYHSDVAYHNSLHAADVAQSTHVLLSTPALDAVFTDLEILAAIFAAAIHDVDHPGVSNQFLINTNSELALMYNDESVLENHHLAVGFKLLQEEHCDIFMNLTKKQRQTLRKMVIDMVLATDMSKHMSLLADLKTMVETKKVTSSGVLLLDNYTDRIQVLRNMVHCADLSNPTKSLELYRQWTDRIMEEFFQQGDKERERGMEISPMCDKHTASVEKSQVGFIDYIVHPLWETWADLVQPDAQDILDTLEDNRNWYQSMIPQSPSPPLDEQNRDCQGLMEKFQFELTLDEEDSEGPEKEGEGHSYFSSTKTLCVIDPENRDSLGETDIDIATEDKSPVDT
Lysosomal acid glucosylceramidase (Homo sapiens), sequence (P04062 whole entry, looked up): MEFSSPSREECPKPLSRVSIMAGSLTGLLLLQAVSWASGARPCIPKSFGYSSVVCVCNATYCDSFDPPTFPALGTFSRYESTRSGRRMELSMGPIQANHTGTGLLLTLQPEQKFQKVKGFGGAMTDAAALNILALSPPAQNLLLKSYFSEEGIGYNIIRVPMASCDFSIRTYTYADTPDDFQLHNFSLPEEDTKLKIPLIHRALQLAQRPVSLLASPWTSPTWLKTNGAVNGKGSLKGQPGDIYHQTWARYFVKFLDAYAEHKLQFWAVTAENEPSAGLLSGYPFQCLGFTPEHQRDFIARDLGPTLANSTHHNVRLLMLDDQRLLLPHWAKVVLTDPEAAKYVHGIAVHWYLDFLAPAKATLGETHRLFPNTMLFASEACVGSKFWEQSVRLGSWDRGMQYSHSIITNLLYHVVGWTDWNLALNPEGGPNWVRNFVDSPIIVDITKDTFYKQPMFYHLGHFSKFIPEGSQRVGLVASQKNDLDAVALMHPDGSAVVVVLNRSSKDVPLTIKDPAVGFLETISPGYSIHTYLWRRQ
Cytochrome P450 1A2 (Homo sapiens), sequence (P05177 whole entry, looked up): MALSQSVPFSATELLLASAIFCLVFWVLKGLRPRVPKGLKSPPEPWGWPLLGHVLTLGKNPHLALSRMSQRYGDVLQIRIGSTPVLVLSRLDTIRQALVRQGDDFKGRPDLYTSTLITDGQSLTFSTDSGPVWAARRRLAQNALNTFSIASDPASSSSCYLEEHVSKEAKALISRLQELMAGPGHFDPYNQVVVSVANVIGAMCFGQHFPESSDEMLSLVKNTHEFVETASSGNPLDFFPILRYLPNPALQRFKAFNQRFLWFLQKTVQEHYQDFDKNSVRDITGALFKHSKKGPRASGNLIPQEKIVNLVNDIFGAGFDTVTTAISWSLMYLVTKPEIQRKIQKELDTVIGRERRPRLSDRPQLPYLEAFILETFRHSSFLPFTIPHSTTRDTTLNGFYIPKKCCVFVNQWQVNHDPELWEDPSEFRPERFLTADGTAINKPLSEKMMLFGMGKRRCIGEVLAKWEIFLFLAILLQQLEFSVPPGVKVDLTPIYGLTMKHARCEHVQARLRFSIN
Glucocorticoid receptor (Homo sapiens), sequence (P04150 whole entry, looked up, the tested form may be a part): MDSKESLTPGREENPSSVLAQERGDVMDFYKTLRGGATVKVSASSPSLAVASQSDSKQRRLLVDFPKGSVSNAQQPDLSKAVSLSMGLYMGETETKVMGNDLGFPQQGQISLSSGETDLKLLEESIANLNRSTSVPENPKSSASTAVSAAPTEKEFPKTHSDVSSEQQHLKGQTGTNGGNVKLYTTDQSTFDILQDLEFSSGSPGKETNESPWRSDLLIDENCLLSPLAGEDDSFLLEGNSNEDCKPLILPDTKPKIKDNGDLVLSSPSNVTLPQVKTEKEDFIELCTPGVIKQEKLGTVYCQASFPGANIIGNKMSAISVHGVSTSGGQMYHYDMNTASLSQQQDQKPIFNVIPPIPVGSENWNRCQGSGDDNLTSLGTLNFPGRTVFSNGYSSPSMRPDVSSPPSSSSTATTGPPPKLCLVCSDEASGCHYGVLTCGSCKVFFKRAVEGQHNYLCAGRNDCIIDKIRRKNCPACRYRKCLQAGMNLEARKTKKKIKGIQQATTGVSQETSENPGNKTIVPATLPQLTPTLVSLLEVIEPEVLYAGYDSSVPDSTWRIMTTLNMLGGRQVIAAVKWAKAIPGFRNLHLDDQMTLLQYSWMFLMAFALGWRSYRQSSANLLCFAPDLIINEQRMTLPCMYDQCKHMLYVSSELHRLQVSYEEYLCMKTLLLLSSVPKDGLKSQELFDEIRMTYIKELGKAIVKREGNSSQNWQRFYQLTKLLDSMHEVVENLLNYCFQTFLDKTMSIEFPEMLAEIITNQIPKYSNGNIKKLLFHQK
Cytochrome P450 2C19 (Homo sapiens), sequence (P33261 whole entry, looked up): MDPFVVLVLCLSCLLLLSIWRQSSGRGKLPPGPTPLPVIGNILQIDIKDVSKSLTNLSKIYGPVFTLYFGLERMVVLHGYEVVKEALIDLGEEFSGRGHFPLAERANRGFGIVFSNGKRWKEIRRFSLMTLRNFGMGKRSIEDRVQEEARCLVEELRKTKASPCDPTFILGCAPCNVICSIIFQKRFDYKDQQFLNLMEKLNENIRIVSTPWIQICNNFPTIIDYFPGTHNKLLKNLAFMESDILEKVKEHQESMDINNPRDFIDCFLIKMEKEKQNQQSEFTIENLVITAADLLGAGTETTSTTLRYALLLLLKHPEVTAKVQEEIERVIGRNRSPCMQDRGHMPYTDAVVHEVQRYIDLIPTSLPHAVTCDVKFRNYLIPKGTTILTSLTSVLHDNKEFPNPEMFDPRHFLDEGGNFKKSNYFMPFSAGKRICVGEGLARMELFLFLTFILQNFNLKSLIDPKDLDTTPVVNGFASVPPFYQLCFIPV

SMILES | Potency [1] [µM] | activity change, negative = inhibition [2] [%] | activity change, negative = inhibition [3] [%] | activity, negative = inhibition [4] [%] | Potency [5] [µM] | Potency [6] [µM] | Potency [7] | Potency [8] | Potency [9] | Potency [10] | Potency [11] | Potency [12] | Potency [13] | outcome [14] | Potency [15] | Potency [16] | Potency [17] | Potency [18]
O=c1c(-c2ccccc2)nc2cnc(Nc3ccccc3)nc2n1C[C@H]1CCCO1 | > 11.4 | 1.69 | -14.2 | -4.27 | > 9.22 | > 46 | inactive | inactive | inactive | inactive | inactive | inactive | inactive | inactive | – | – | – | –
Cn1c(=O)c(CCc2ccccc2)nc2cnc(N3CCOCC3)nc21 | > 11.4 | -10.6 | 10.9 | 1.67 | > 9.22 | > 46 | inactive | inactive | – | inactive | inactive | inactive | inactive | inactive | – | – | – | –
COCCn1c(=O)c(CCc2ccccc2)nc2cnc(N3CCOCC3)nc21 | > 11.4 | -24.7 | -12.9 | -3.32 | > 9.22 | > 46 | inactive | inactive | – | inactive | inactive | inactive | inactive | inactive | – | – | – | –
COc1cccc(Cn2c(=O)c(-c3cn(C)c4ccccc34)nc3cnc(N4CCOCC4)nc32)c1 | > 11.4 | 5 | 7.78 | 10.6 | > 9.22 | > 46 | inactive | inactive | – | inactive | inactive | inactive | inactive | inactive | – | – | – | –
COc1ccc(Oc2ncc3nc(-c4cccc(C#N)c4)c(=O)n(C)c3n2)cc1 | > 11.4 | -0.821 | -9.84 | -2.78 | > 9.22 | > 46 | inactive | inactive | – | inactive | inactive | inactive | inactive | inactive | – | – | – | –
COc1ccc(-c2nc3cnc(N(C)C)nc3n(C)c2=O)cc1 | > 11.4 | 11 | 6.21 | 10.4 | > 9.22 | > 46 | inactive | inactive | – | inactive | inactive | inactive | inactive | inactive | – | – | – | –
COCCNc1nc(-c2ccoc2)nc2ccccc12 | > 11.4 | 1.3 | -13.7 | 8.88 | > 46 | > 46 | inactive | – | inactive | inactive | inactive | inactive | – | inactive | – | – | – | –
COc1cccc(Cn2c(=O)c(-c3ccccc3)nc3cnc(OC)nc32)c1 | > 11.4 | – | -17.4 | 1.57 | > 9.22 | > 46 | inactive | – | inactive | inactive | inactive | inactive | inactive | inactive | 15.8 µM (active) | 7.94 µM (active) | – | –
COc1ccc(-c2nc3cnc(N(C)C)nc3n(CCC#N)c2=O)cc1 | > 11.4 | -7.19 | -5.15 | – | > 9.22 | > 46 | inactive | inactive | – | inactive | inactive | inactive | inactive | inactive | – | – | – | –
Cn1c(=O)c(CCc2ccccc2)nc2cnc(Nc3ccccc3)nc21 | > 11.4 | – | 1.9 | -11.6 | > 9.22 | > 46 | inactive | – | inactive | inactive | inactive | inactive | inactive | inactive | 1.26 µM (active) | – | – | –
CCNc1ncc2nc(-c3cc(F)cc(F)c3)c(=O)n(Cc3ccc(F)cc3)c2n1 | > 11.4 | 20.2 | 28.9 | – | – | > 46 | inactive | inactive | – | inactive | inactive | inactive | inactive | inactive | – | – | 2 µM (active) | –
c1ccc(Nc2ncnc3ccc(-c4ccoc4)cc23)cc1 | > 11.4 | – | 14.5 | -4.75 | > 46 | > 46 | inactive | inactive | inactive | 0.708 µM (active) | 0.631 µM (active) | 0.447 µM (active) | inactive | inactive | 1.58 µM (active) | – | – | 2 µM (active)
Cn1cc(-c2nc3cnc(Oc4ccccc4)nc3n(Cc3cccs3)c2=O)c2ccccc21 | > 11.4 | – | 23.5 | 11 | > 9.22 | > 46 | inactive | inactive | – | inactive | inactive | inactive | inactive | inactive | 3.16 µM (active) | – | – | –
c1cncc(CNc2ncncc2-c2ccoc2)c1 | > 11.4 | 2.19 | 7.14 | – | > 46 | > 46 | inactive | inactive | – | inactive | inactive | inactive | inactive | inactive | – | – | – | –
